Test results as given in PubChem BioAssay (NCI).
This is part of a sample that, as a whole, favours compounds with a hit. Of some 83,000 tested, about 20% had one in any assay.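 Treatment: one concentration, 48 hours, 96-well format. Scoring: percent growth, with anything below 10 considered active.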 A number with no mark means an inactive call. Calls of active or inactive are those of the source.

Key:
Test in all cases: NCI-60 one-dose screen, 48 h (100 = growth as untreated, 0 = no growth, -100 = all killed)
SK-MEL-2 melanoma = conditions: 10 µM
EKVX NSCLC = conditions: 10 µM
SN12C renal = conditions: 10 µM
UO-31 renal = conditions: 10 µM
TK-10 renal = conditions: 10 µM unless noted
ACHN renal = conditions: 10 µM
CAKI-1 renal = conditions: 10 µM
A498 renal = conditions: 10 µM
CCRF-CEM leukemia = conditions: 10 µM
MOLT-4 leukemia = conditions: 10 µM

| SMILES | growth (SK-MEL-2 melanoma) | growth (EKVX NSCLC) | growth (SN12C renal) | growth (UO-31 renal) | growth (TK-10 renal) | growth (ACHN renal) | growth (CAKI-1 renal) | growth (A498 renal) | growth (CCRF-CEM leukemia) | growth (MOLT-4 leukemia) |
| --- | --- | --- | --- | --- | --- | --- | --- | --- | --- | --- |
| COc1cc2cc(c1Cl)N(C)C(=O)C[C@H](OC(=O)[C@H](C)N(C)C(C)=O)[C@]1(C)O[C@H]1[C@H](C)[C@@H]1C[C@@](O)(NC(=O)O1)[C@H](OC)C=C/C=C(\C)C2 | 55.5% | 31.3% | 27.6% | 7.35% (active) | 26.5% | 16.6% | 6.3% (active) | 4.38% (active) | -7.22% (active) | 14.2% |
| CCOC(=O)C1OC1c1ccccc1 (centres undefined) | 114% | 98.4% | 105% | 89.2% | 103% | 104% | 98.6% | 96.8% | 109% | 107% |
| O=C1OC[C@H]2[C@H](c3ccc(O)c(O)c3)c3cc(O)c(O)cc3C[C@H]12 | 26.4% | 152% | 110% | 47.2% | 118% | 112% | 136% | 134% | 205% | 281% |
| CC(=O)OCCC(C)CCC=C(C)C (centres undefined) | 98.1% | 100% | 101% | 88% | 106% | 104% | 103% | 100% | 104% | 114% |
| C#CC(C)(O)c1ccc(Cl)cc1 (centres undefined) | 106% | 98.6% | 113% | 99.4% | 106% | 110% | 103% | 98% | 103% | 107% |
| Nc1ccc(CC(=O)O)c(N)c1 | 113% | 101% | 102% | 89% | 105% | 104% | 89% | 62.8% | -27.4% (active) | 101% |
| Nc1ncnc2c1nc(N)n2C1OC(CO)C(O)C1O (centres undefined) | -11.6% (active) | -33.2% (active) | -22.8% (active) | -53.9% (active) | -14.2% (active) | 2.76% (active) | -28.6% (active) | -80.3% (active) | 1.73% (active) | 1.73% (active) |
| O=C(O)c1ccnc(Br)c1 | 105% | 98.1% | 113% | 91.4% | 104% | 108% | 97.8% | 88.7% | 112% | 116% |
| Cc1cc(=O)cc(C)n1-c1ccccc1 | 104% | 107% | 89.3% | 90% | 96.3% | 102% | 95% | 103% | 92.4% | 102% |
| COc1ccc(NC(=O)CCl)cc1 | 74.9% | 103% | 67.2% | 90.9% | 118% | 88.8% | 97% | 120% | 50.5% | 64.4% |
| Cc1cc(/C=C/c2ccc3cc(N(C)C)ccc3[n+]2C)c(C)n1-c1ccccc1 | -51.6% (active) | 0.119% (active) | -25.7% (active) | 1.75% (active) | -5.02% (active) | -83.5% (active) | -31% (active) | -25% (active) | 0.765% (active) | 0.162% (active) |
| Cc1ccc(Cl)cc1N1C(=O)CC(Sc2ccccc2N)C1=O (centres undefined) | 107% | 104% | 96.8% | 105% | 114% | 94.2% | 97.2% | 103% | 93.8% | 74.7% |
| CCOC(=O)Nc1nn[nH]n1 | 109% | 112% | 103% | 96.6% | 114% | 100% | 113% | 83.8% | 95% | 98.4% |
| S=c1sc2ccccc2n1CN1CCCCC1 | 94% | 104% | 109% | 77.2% | 93.7% | 98.7% | 88.2% | 96.5% | 102% | 112% |
| O=C(O)C(O)c1ccccc1 (centres undefined) | 104% | 99.9% | 106% | 84.5% | 103% | 103% | 96.8% | 93.9% | 106% | 102% |
| NCCC(=O)c1ccc(Cl)cc1 | 101% | 110% | 108% | 85.7% | 102% | 121% | 101% | 107% | 103% | 89.6% |
| CN(C)CCN(Cc1ccccc1)c1ccccc1 | 124% | 110% | 97.5% | 107% | 110% | 110% | 77.2% | 99% | 123% | 90.5% |
| NCC(=O)CCC(=O)O | 126% | 109% | 105% | 94.6% | 114% | 99.2% | 109% | 110% | 109% | 108% |
| CCOc1ccc(/C=N/N=C(N)N)cc1OCC | 113% | 91.8% | 108% | 74.7% | 106% | 97.4% | 95.7% | 101% | 95.4% | 87.6% |
| CCN(CC)C(=O)/C=C(/C)c1ccccc1 | 113% | 107% | 104% | 102% | 107% | 110% | 100% | 86.6% | 100% | 114% |
| S=C(Nc1ccccc1)N1CCCCC1 | 98% | 105% | 102% | 88.4% | 109% | 94.5% | 94.6% | 77.6% | 102% | 98% |
| N#C/C(=C\c1cc(O)c(O)c(O)c1)C(N)=O | 123% | 97.4% | 107% | 110% | 116% | 96.6% | 93.6% | 119% | 74% | 73.1% |
| CC(C)(O)C#CC#CC(C)(C)O | 103% | 99.5% | 109% | 99.1% | 95.6% | 98.8% | 97.5% | 93.6% | 98.6% | 90.7% |
| Cc1ccc(N)cc1[N+](=O)[O-] | 128% | 113% | 109% | 83.3% | 107% | 108% | 102% | 117% | 84.6% | 76.3% |
| CN(C)c1ccc(C(c2ccc(O)cc2)c2ccc(N(C)C)cc2)cc1 | 101% | 91.3% | 92% | 81.2% | 117% | 103% | 93.7% | 85.8% | 96.3% | 86.4% |
| O=C(Nc1cc(-c2ccccc2)[nH]n1)c1ccc(Cl)cc1 | 78% | 101% | 84.1% | 59.1% | 66.6% | 60.8% | 76.3% | 78.6% | 62% | 85.2% |
| Nc1ccccc1C(=O)Nc1ccc(Cl)cc1Cl | 112% | 99.5% | 103% | 52.4% | 118% | 94% | 69.1% | 107% | 90.3% | 77.7% |
| CN(C)c1nc2c([nH]1)c(=O)n(C)c(=O)n2C | 98.7% | 104% | 105% | 99.1% | 107% | 102% | 102% | 89.6% | 92.5% | 99.6% |
| Oc1ccccc1-c1nnco1 | 96.4% | 107% | 83.2% | 55% | 95.4% | 83% | 100% | 75.9% | 89% | 90.1% |
| COc1ccc(C)cc1OC | 112% | 108% | 99.3% | 89.8% | 104% | 115% | 101% | 94.5% |  | 110% |
